L3MBTL1 inh-1: qHTS Assay for the Inhibitors of L3MBTL1. Lethal(3)malignant brain tumor-like protein 1 (Homo sapiens), Q9Y468. AlphaScreen L3MBTL1–H3K9me1 peptide binding. Potency, µM (highest dose often 57.1 µM), inactives show at the top dose activity, negative = inhibition, usual class: inhibitors. 230,000 tested, 0.66% active. AID 485360, 2010; further: on the % scale 0 is the no-effect control and ±100 the full control effect; nearly all actives have a fitted effect of over 60% in size
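Displacement of a biotinylated histone H3(1-15) peptide monomethylated at Lys9 (75 nM) from L3MBTL1 (50 nM) was measured by AlphaScreen after a 30 min room-temperature compound incubation; cefsulodin titration served as intraplate control.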
RECQ1 inh: qHTS Assay for Inhibitors of RecQ-Like Dna Helicase 1 (RECQ1); ATP-dependent DNA helicase Q1 (Homo sapiens), P46063; RECQ1 DNA unwinding, red fluorescence kinetic read; Potency, µM (top dose mostly 57.3 µM), inactives show at the highest dose activity, negative = inhibition, actives largely listed as inhibitors; 240,000 tested, 0.54% active;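 further: plate controls were vehicle for no effect and no enzyme for full effect; nearly all actives have a fitted effect of over 30% in size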
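50 nM RECQ1T1 preincubated 15 min with compound in Tris pH 8.0 buffer with MgCl2, DTT, Tween-20 and 2.5 ug/ml poly(dI-dC); started with 200 nM TAMRA/BHQ-2 forked duplex and 2 mM ATP. Unwinding read as fluorescence (525/598 nm), two reads 2 h apart.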
BLM inh-1: qHTS Assay for Inhibitors of Bloom's syndrome helicase (BLM); RecQ-like DNA helicase BLM (Homo sapiens), P54132; recombinant BLM DNA unwinding, fluorescence dequenching; Potency, µM (highest dose often 56.1 µM), for the others: at the highest dose activity change, negative = inhibition, most hits filed as inhibitors; 350,000 tested, 0.2% active;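 further: plate controls were vehicle for no effect and no enzyme for full effect; nearly all actives have a fitted effect of over 35% in size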
APE1 inh-1: qHTS Assay for Inhibitors of the Human Apurinic/apyrimidinic Endonuclease 1 (APE1); DNA repair nuclease/redox regulator APEX1 (Homo sapiens), P27695; recombinant APE1, TAMRA/BHQ-2 abasic DNA cleavage fluorescence; Potency, µM (series often up to 65.8 µM), for the others: top-dose activity change, negative = inhibition, hits mostly inhibitors; 350,000 tested, 0.35% active;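 further: plate controls were vehicle for no effect and reference inhibitor for full effect; nearly all actives have a fitted effect of over 55% in size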
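Readout is kinetic fluorescence (ex 525, em 598 nm) from cleavage of 50 nM TAMRA/BHQ-2 THF abasic duplex by 0.75 nM APE1, compound added 15 min beforehand at RT.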
KDM4E inh: qHTS Assay for Inhibitors of Human Jumonji Domain Containing 2E (JMJD2E) | Lysine-specific demethylase 4E (Homo sapiens), B2RXH2 | JMJD2E catalytic domain, FDH-coupled NADH fluorescence (FDH is formaldehyde dehydrogenase) | Potency, µM (doses to about 57.1 µM), inactives show at the highest dose activity change, negative = inhibition, actives largely listed as inhibitors | 230,000 tested, 1.6% active | AID 2147, 2009; active means well fitted inhibition curve with a large enough effect, not every such curve was filed as active; inconclusive means small, poorly fitted or top-dose-only effect, or another doubt; inactive means no such curve, though single readings can be large or run the other way;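 further: 0% = wells with enzyme and -100% = buffer wells without enzyme; nearly all actives have a fitted effect of over 50% in size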
APE1 dye cs: Counterscreen for APE1 Inhibitors: Fluorescent Dye Displacement Assay | shares compounds with APE1 inh-1 | DNA fluorescent dye displacement counterscreen, fluorescence | 480 tested, 7% active | Potency, µM (titrated, usually from 28.5 µM), inactives show at the top dose activity change, negative = inhibition, most hits filed as inhibitors;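 further: loss of thiazole orange fluorescence as the dye is displaced from duplex DNA; 0% = ThO with dsDNA and no compound and -100% = ThO without dsDNA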
Endo IV inh: Counterscreen for APE1 Inhibitors: qHTS Assay for Inhibitors of Endonuclease IV. Potency, µM (doses to about 27.1 µM), inactives show at the top dose activity change, negative = inhibition, hits mostly inhibitors. 560 tested, 4% active. shares compounds with APE1 inh-1. E. coli Endo IV, fluorogenic AP-site DNA cleavage. AID 2565, 2010;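 further: plate controls were uninhibited enzyme wells for no effect and no enzyme buffer wells for full effect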
APE1 inh-2: Confirmation qHTS Assay for Inhibitors of the Human Apurinic/apyrimidinic Endonuclease 1 (APE1). shares compounds with APE1 inh-1. purified APE1, fluorogenic abasic-site DNA cleavage. Potency, µM (highest dose often 57.1 µM), inactives show at the highest dose activity change, negative = inhibition, most hits filed as inhibitors. 750 tested, 44% active. AID 2572, 2010; further: on the % scale 0 is the no-effect control and ±100 the full control effect; nearly all actives have a fitted effect of over 30% in size
APE1 FP: qHTS FP-Based Assay for Inhibitors of the Human Apurinic/apyrimidinic Endonuclease 1 (APE1) | Potency, µM (top dose mostly 28.5 µM), without a hit: at the top dose activity, negative = inhibition, hits mostly inhibitors | shares compounds with APE1 inh-1 | APE1 binding to TAMRA-labelled double-stranded DNA, fluorescence polarization displacement | 480 tested, 7% active; further: on the % scale 0 is the no-effect control and ±100 the full control effect
BLM inh-2: qHTS Confirmation Assay for Inhibitors of Bloom's syndrome helicase (BLM). shares compounds with BLM inh-1. BLM DNA unwinding, fluorescence quenching, biochemical. Potency, µM, for the others: max response, negative = inhibition, most hits filed as inhibitors. AID 2585, 2010. 220 tested, 40% active;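 further: strand separation dequenches TAMRA so unwinding raises red fluorescence; series mostly up to about 69 µM; on the % scale 0 is the no-effect control and ±100 the full control effect; nearly all actives have a fitted effect of over 45% in size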
RECQ1 conf: Confirmation qHTS Assay for Inhibitors of RecQ-Like Dna Helicase 1 (RECQ1). RECQ1 helicase DNA unwinding, fluorescence. Potency, µM (titrated, usually from 229 µM), for inactives: at the highest dose activity change, negative = inhibition, most hits filed as inhibitors. shares compounds with RECQ1 inh. 610 tested, 28% active; further: on the % scale 0 is the no-effect control and ±100 the full control effect; nearly all actives have a fitted effect of over 45% in size
RECQ1 ADP FP: Counterscreen for RECQ1 Inhibitors: ADP Fluorescence Polarization Displacement Assay. Potency, µM (highest dose often 228 µM), for inactives: at the top dose activity change, negative = inhibition, usual class: inhibitors. shares compounds with RECQ1 inh. ADP fluorescence polarization displacement counterscreen. 530 tested, 27% active; further: on the % scale 0 is the no-effect control and ±100 the full control effect; nearly all actives have a fitted effect of over 45% in size
L3MBTL1 inh-2: qHTS Assay for the Inhibitors of L3MBTL1: Hit Validation. 500 tested, 91% active. L3MBTL1 methyl-lysine binding inhibition, biochemical qHTS. shares compounds with L3MBTL1 inh-1. Potency, µM, hits mostly inhibitors; further: nearly all actives have a fitted effect of over 70% in size
L3MBTL1 ctr: qHTS Assay for the Inhibitors of L3MBTL1: Hit Validationin AlphaScreen Counterscreen; AlphaScreen counterscreen, signal inhibition; shares compounds with L3MBTL1 inh-1; Potency, µM (titrated, usually from 57.1 µM), for inactives: top-dose activity change, negative = inhibition, hits mostly inhibitors; 500 tested, under 10 active; further: 0% is about no effect
* = called active by the depositor; i = inactive; u = inconclusive; x = no result given; [ ] = dose if it differs, or a comment. The sample as a whole holds a higher share of hits than the screen did. Unless noted, the call rests on the fitted dose curve; in most records, active means well fitted curve in the direction sought with a large enough effect; inconclusive means small, poorly fitted or top-dose-only effect, or another doubt; inactive means no such curve, though single readings can be large; an effect the other way counts as inactive or inconclusive. Potency means the concentration at half of the fitted maximal effect.

SMILES	L3MBTL1 inh-1	RECQ1 inh	BLM inh-1	APE1 inh-1	KDM4E inh	APE1 dye cs	Endo IV inh	APE1 inh-2	APE1 FP	L3MBTL1 inh-2	L3MBTL1 ctr	others
CN1CCC2(CC1)NC(=O)c1ccccc1N2	x	13.0%	-1.9%	u	u	x	x	x	x	x	x
COc1ccc(CN2C(=O)NC(=O)/C(=C\c3ccco3)C2=O)cc1	7.94µM*	u	u	22.4µM*	-24.9%	u	1.9%	14.1µM*	-8.4%	2.67*	-23.1%
CN(C)c1ccc(/C=C2/C(=N\O)C3CCN2CC3)cc1	-18.6%	-14.5%	-6.5%	-1.4%	-20.0%	x	x	x	x	x	x
Cc1cccc(OCCn2cccc2/C=C2/C(=O)NC(=O)N(Cc3ccco3)C2=O)c1	20µM*	8.91µM*	25.1µM*	7.94µM*	-22.2%	0.2%	4.7%	12.6µM*	u	u	u	RECQ1 conf=u;RECQ1 ADP FP=-2.9%[91.9 µM]
CCOC(=O)c1c(NC(=O)c2c(N)n(CCCOC)c3nc4ccccc4nc23)sc2c1CCCC2	-5.7%	-6.2%	3.98µM*	1.8%	9.7%	x	x	x	x	x	x	BLM inh-2=-11.2%

Source: PubChem (National Center for Advancing Translational Sciences (NCATS))
